Our source for the Potency and outcome values is PubChem BioAssay (Tox21).

Experiment [1] is described as follows: qHTS assay to identify small molecule antagonists of the thyroid receptor (TR) signaling pathway - cell viability counter screen (AID 743064). Also: nearly all actives have a fitted effect of over 50% in size. Summed up: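 Fluorescence from CellTiter-Fluor, added after 23.5 h exposure at 37 °C, reported viability of GH3.TRE-Luc cells co-treated with compound and 1 nM T3. Measured in the same wells as the luciferase TR readout.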

A short description of experiment [2]: qHTS assay to identify small molecule antagonists of the thyroid receptor (TR) signaling pathway (AID 743065). Also: series mostly up to about 70 µM; nearly all actives have a fitted effect of over 55% in size. Summed up: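 Antagonism measured as loss of luciferase signal in GH3 cells stably carrying a TRE-luciferase reporter, co-treated with compound and T3 (1 nM final) for 23.5 h at 37 C. Viability was read in the same well by CellTiter-Fluor.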
(In general: qHTS replaces the single test concentration by a dilution series.)

Experiment [3] has as its system thyroid hormone receptor (rat, GH3 cells). Nature of the experiment: qHTS assay to identify small molecule agonists of the thyroid receptor (TR) signaling pathway (AID 743066; calls by dose curve).
For experiment [4], the target named is Estrogen receptor (Homo sapiens) (UniProt P03372). As to the kind of experiment: qHTS assay to identify small molecule antagonists of the estrogen receptor alpha (ER-alpha) signaling pathway (AID 743069; active = well fitted curve in the direction sought with a large enough effect in the signal ratio in the repeat runs, not every such curve was filed as active; the % refers to the signal ratio). Summed up:
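Fluorescence intensity from a beta-lactamase FRET substrate served as the read-out. Cells: HEK293 with stably integrated ER-alpha-UAS-bla reporter. Agonist 17beta-estradiol was co-added with compounds; incubation 18 hr at 37C, substrate 2 hr at room temperature.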

Experiment [5] can be described thus: qHTS assay to identify small molecule antagonists of the estrogen receptor alpha (ER-alpha) signaling pathway - cell viability counter screen (AID 743074; calls by dose curve; also: nearly all actives have a fitted effect of over 45% in size).
Experiment [6] has as its target Estrogen receptor (Homo sapiens) (UniProt P03372). As to the kind of experiment: qHTS assay to identify small molecule agonists of the estrogen receptor alpha (ER-alpha) signaling pathway (AID 743075; calls by dose curve).
The target is the same in experiment [7]. As to the kind of experiment: qHTS assay to identify small molecule agonists of the estrogen receptor alpha (ER-alpha) signaling pathway using the BG1 cell line (AID 743079). Also: nearly all actives have a fitted effect of over 20% in size. Also: potency is read from the fitted curve at half-maximal effect.
The nature of experiment [8]: qHTS assay to identify small molecule antagonists of the estrogen receptor alpha (ER-alpha) signaling pathway using the BG1 cell line (AID 743080; calls by dose curve; also: series mostly up to about 70 µM; nearly all actives have a fitted effect of over 25% in size). A digest of the protocol:
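Antagonist mode: compounds in DMSO were pinned onto BG1-Luc-4E2 cells alongside 17beta-estradiol agonist, incubated 21.5 h, and ERE-driven luciferase measured with ONE-Glo. Cytotoxicity was multiplexed using CellTiter-Fluor fluorescence.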

A short description of experiment [9]: qHTS assay to identify small molecule antagonists of the estrogen receptor alpha (ER-alpha) signaling pathway using the BG1 cell line - cell viability counter screen (AID 743081).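 Also: compound given together with 17beta-estradiol as the ER stimulus; series mostly up to about 70 µM; nearly all actives have a fitted effect of over 45% in size.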
The target in another experiment is Aromatase (Homo sapiens) (UniProt P11511). As to the kind of experiment: qHTS assay to identify aromatase inhibitors (AID 743083). Also: series mostly up to about 70 µM; nearly all actives have a fitted effect of over 55% in size.

SMILES strings stand for the structures. Values joined by “and” are separate entries in the source; they are usually repeats but may differ in a detail not shown here. Equal values may be shown once. Results filed as inconclusive are left out. Some structures have more than one record in an assay (separate samples or runs), and their calls can disagree. Active and inactive are the calls of the source. Unless noted, calls follow the shape of the dose curve; as a rule, active = well fitted curve in the direction sought with a large enough effect in the repeat runs; inconclusive = weak or mixed curves; inactive = no such curve, though single readings can be large; an effect the other way counts as inactive or inconclusive.

Sequence of Aromatase (Homo sapiens) (P11511 whole entry, looked up): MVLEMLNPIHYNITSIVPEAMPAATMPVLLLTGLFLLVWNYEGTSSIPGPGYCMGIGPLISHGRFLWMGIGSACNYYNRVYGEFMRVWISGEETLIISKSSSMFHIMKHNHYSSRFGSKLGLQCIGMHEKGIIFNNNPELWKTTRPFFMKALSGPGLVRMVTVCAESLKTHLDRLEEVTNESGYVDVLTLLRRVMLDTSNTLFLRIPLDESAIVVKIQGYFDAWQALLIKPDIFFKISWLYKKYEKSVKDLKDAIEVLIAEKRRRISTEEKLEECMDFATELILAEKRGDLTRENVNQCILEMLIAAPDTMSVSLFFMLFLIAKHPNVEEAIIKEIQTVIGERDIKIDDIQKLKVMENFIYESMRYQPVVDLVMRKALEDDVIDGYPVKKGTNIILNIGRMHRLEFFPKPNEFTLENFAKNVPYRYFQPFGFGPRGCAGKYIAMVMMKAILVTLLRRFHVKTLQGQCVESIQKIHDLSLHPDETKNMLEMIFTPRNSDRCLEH
Sequence of Estrogen receptor (Homo sapiens) (P03372 whole entry, looked up): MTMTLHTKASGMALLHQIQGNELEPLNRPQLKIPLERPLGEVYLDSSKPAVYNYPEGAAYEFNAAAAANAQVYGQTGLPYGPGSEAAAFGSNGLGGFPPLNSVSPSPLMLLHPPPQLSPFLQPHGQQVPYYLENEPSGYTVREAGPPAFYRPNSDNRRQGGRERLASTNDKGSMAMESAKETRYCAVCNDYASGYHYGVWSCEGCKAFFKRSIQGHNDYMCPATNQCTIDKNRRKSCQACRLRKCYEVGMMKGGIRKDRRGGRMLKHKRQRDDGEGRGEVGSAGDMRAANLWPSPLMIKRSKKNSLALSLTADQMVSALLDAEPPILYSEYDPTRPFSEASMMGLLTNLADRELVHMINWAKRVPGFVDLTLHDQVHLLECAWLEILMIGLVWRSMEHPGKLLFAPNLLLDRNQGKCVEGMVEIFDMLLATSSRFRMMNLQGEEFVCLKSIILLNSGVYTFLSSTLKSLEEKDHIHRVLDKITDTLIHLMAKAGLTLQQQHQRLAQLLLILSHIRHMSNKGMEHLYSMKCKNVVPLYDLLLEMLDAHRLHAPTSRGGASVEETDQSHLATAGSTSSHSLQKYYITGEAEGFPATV

With `C=CC#N`, the Potency result (in experiment [1]; in experiment [2]; in experiment [3]; in experiment [4]; in experiment [7]; with Aromatase (Homo sapiens)) was “inactive” in each case. For the same compound, the result in experiment [5], in experiment [6], in experiment [8] and in experiment [9] was inactive.
In the case of `CNC(=O)O/N=C/C(C)(C)S(C)(=O)=O`, the Potency result (in experiment [1]; in experiment [2]; in experiment [3]; in experiment [4]; in [7]; with Aromatase (Homo sapiens)) was “inactive” throughout. For the same compound, the compound was classed as inactive in experiment [5], in [6], in experiment [8] and in [9].
As for `O=C(O)c1cc(Oc2ccc(C(F)(F)F)cc2Cl)ccc1[N+](=O)[O-]`, the Potency result (in experiment [1]; in [2]; in experiment [3]; with Aromatase (Homo sapiens)) was “inactive” in each case. Also, the compound was classed as inactive in experiment [5] and in experiment [9].
Take `Clc1cnc(Oc2ccc(Oc3ncc(Cl)cc3Cl)cc2)c(Cl)c1`: the Potency result (in experiment [1]; in experiment [2]; in experiment [3]; with Aromatase (Homo sapiens)) was “inactive” each time. The result in [5] and in [9] was inactive.
As to `Cc1ccc(O)c(C)c1`, the Potency entry (in experiment [1]; in experiment [2]; in [3]; in experiment [4]; in experiment [7]; in the experiment with Aromatase (Homo sapiens)) was “inactive” each time. Further, the outcome in [5], in [6], in experiment [8] and in [9] was inactive.
For the compound `CC(C)c1cccc(C(C)C)c1O`, the Potency result (in [1]; in experiment [2]; in [3]; in experiment [4]; in experiment [7]; with Aromatase (Homo sapiens)) was “inactive” throughout. Also, the outcome in experiment [5], in [6], in experiment [8] and in [9] was inactive.
With `COc1nc(NC(C)C)nc(NC(C)C)n1`, the Potency result (in [1]; in experiment [2]; in experiment [3]; in experiment [4]; in experiment [7]; with Aromatase (Homo sapiens)) was “inactive” throughout. Further, the outcome in experiment [5], in experiment [6], in experiment [8] and in [9] was inactive.
Take `O=C(O)C1C(C(=O)O)C2(Cl)C(Cl)=C(Cl)C1(Cl)C2(Cl)Cl` (centres undefined): the Potency result (in experiment [1]; in experiment [2]; in [3]; in experiment [4]; in [7]; with Aromatase (Homo sapiens)) was “inactive” in each case. Also, the outcome in [5], in experiment [6], in [8] and in experiment [9] was inactive.
With `CN(C)CCC#N`, the Potency entry (in [1]; in experiment [2]; in [3]; in experiment [4]; in [7]; with Aromatase (Homo sapiens)) was “inactive” each time. Further, the outcome in [5], in experiment [6], in experiment [8] and in experiment [9] was inactive.
Turning to `O=C(O)Cc1ccccc1`, the Potency result (in experiment [1]; in [2]; in [3]; in experiment [4]; in experiment [7]; with Aromatase (Homo sapiens)) was “inactive” each time. Also, the compound was classed as inactive in experiment [5], in [6], in experiment [8] and in experiment [9].
On to `Cl/C=C/Cl`, for which the Potency result (in [1]; in experiment [2]; in experiment [3]; in [4]; in experiment [7]; with Aromatase (Homo sapiens)) was “inactive” throughout. For the same compound, the call in experiment [5], in [6], in experiment [8] and in experiment [9] was inactive.
Consider `OC[C@@H](O)[C@H]1O[C@@H]2O[C@H](C(Cl)(Cl)Cl)O[C@@H]2[C@H]1O`, for which the Potency entry (in [1]; in experiment [3]; in [4]; in experiment [7]; in the experiment with Aromatase (Homo sapiens)) was “inactive” throughout. Moreover, the call in experiment [5], in experiment [6], in [8] and in experiment [9] was inactive.
Consider `CCOc1ccc(N)cc1`, for which the Potency entry (in [1]; in experiment [3]; in experiment [4]; in experiment [7]; with Aromatase (Homo sapiens)) was “inactive” each time. Also, the compound was called inactive in experiment [5], in [6], in experiment [8] and in experiment [9].
As to `COC(=O)Nc1cccc(OC(=O)Nc2cccc(C)c2)c1`, the Potency entry (in experiment [1]; in experiment [2]; in experiment [3]; with Aromatase (Homo sapiens)) was “inactive” each time. The outcome in experiment [5] and in experiment [9] was inactive.
Turning to `Cc1cccc(N)c1C`, the Potency result (in experiment [1]; in [3]; in experiment [4]; in experiment [7]; in the experiment with Aromatase (Homo sapiens)) was “inactive” in each case. In addition, the result in [5], in experiment [6], in experiment [8] and in [9] was inactive.
On to `COC(C)(C)CCCC(C)C/C=C/C(C)=C/C(=O)OC(C)C` (centres undefined), for which the Potency entry (in [1]; in experiment [2]; in experiment [3]; with Aromatase (Homo sapiens)) was “inactive” in each case. The compound was classed as inactive in experiment [5] and in experiment [9].
Consider `C=CC(=O)OCC(CC)CCCC` (centres undefined), for which the Potency entry (in experiment [1]; in [2]; in experiment [3]; with Aromatase (Homo sapiens)) was “inactive” in each case. Moreover, the compound was classed as inactive in experiment [5] and in [9].
Take `CNC(=O)O/N=C(\SC)C(=O)N(C)C`: the Potency entry (in experiment [1]; in [3]; in [4]; with Aromatase (Homo sapiens)) was “inactive” in each case. Further, the compound was called inactive in [5], in experiment [6], in [8] and in experiment [9]. The Potency in [7] is 66.7 µM (active).
Take `Nc1ncc([N+](=O)[O-])s1`: the Potency result (in experiment [1]; in experiment [3]; in experiment [4]; with Aromatase (Homo sapiens)) was “inactive” throughout. In addition, the compound was classed as inactive in [5], in [6], in experiment [8] and in experiment [9]. Also, the Potency result in [7] is “inactive and 61.1 µM (active)”.
As to `Nc1cccc(Cl)c1`, the Potency result (in experiment [1]; in experiment [3]; in experiment [4]; in [7]; with Aromatase (Homo sapiens)) was “inactive” each time. Moreover, the compound was called inactive in experiment [5], in experiment [6], in experiment [8] and in [9].
